Pf Dd2 inh: blocks growth of Plasmodium falciparum Dd2 parasites | P. falciparum Dd2 growth, SYBR Green, 72 h; stronger effect = lower value | activity change, % at 10 µM | hit rate 2.3% among 94,000 | AID 1159554; in the data active = activity change below about -80%; inconclusive = no clear call, values can overlap the other calls
C diff HTS: C. difficile growth inhibition; Clostridium difficile clinical isolate growth, OD600, 24 h; stronger effect = lower value; growth activity, negative = inhibition, % at 16 µg/mL (by protocol); hit rate 0.25% among 86,000;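 active = mean growth activity at or below -80% and every replicate also at or below -80%; inconclusive = mean at or below -80% but some replicate above -80%; inactive = mean growth activity above -80%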
T cruzi growth-1: T. cruzi proliferation inhibition; AID 624255; T. cruzi beta-gal in NIH3T3, GalScreen luminescence, 90 h; inhibition, % at 8.34 µM; hit rate 5.9% among 77,000;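 active = mean inhibition above about 93%, with at least 55% of replicates each passing it, limit read from the data, passing the limit was not always enough; inconclusive = only one of those two conditions holds; inactive = neither condition holds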
T cruzi growth-2: Trypanosoma cruzi proliferation inhibition; shares compounds with T cruzi growth-1; T. cruzi beta-gal in NIH3T3, GalScreen luminescence, 90 h; inhibition, % at 8.35 µM; hit rate 72% among 5,600; AID 651739;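 active = mean replicate inhibition above about 95% and at least 55% of replicates individually reaching it, limit read from the data; inconclusive = only one of the two criteria is met; inactive = neither criterion is met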
T cruzi growth-3: Trypanosoma cruzi proliferation inhibition; shares compounds with T cruzi growth-1; T. cruzi beta-gal in NIH3T3, GalScreen luminescence, 90 h; inhibition, % at 2.09 µM; hit rate 21% among 5,600; AID 651740;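 active = mean inhibition above about 95%, with at least 55% of replicates also reaching it, limit read from the data; inconclusive = meets just one of the two conditions; inactive = meets neither condition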
3T3 cytotox: cytotoxicity in mouse NIH/3T3 fibroblasts; shares compounds with T cruzi growth-1; NIH/3T3 viability, CellTiter-Glo ATP luminescence, 90 h; cytotoxicity (signal decrease), % at 8.35 µM; hit rate 14% among 5,600; AID 651742;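 active = mean signal decrease across replicates above about 35% based on untreated-well scatter, with enough replicates individually passing, limit read from the data; inconclusive = no rule stated though some were filed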
3T3 cytotox 2: NIH/3T3 (mouse) viability loss. shares compounds with T cruzi growth-1. NIH/3T3 viability, CellTiter-Glo ATP luminescence, 90 h. inhibition, % at 24.9 µM. hit rate 56% among 5,600. AID 651744;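 active = mean loss of cell viability signal at or above a set limit, and enough replicates individually reaching it; inconclusive = meets only the mean limit or only the replicate share; inactive = meets neither condition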
A number is an active result. The list is not random: actives were taken first. Their share in the collection is about 6.7%.

For CCc1cnc(N2[C@H](C#N)[C@@H](c3ccc(C4=CCCCC4)cc3)[C@@H]2CO)s1 the results were Pf Dd2 inh inactive, C diff HTS inactive and T cruzi growth-1 inactive.
`COc1ccc(S(=O)(=O)Nc2cccc3c2O[C@H](CN(C)Cc2ccc(Oc4ccccc4)cc2)[C@H](C)CN([C@@H](C)CO)C3=O)cc1` gave Pf Dd2 inh inactive, C diff HTS inactive and T cruzi growth-1 inactive.
C[C@H]1CCCCO[C@H](CN(C)S(=O)(=O)c2cn(C)cn2)[C@@H](C)CN([C@@H](C)CO)C(=O)c2cc(NC(=O)Nc3ccccc3)ccc2O1 was read as Pf Dd2 inh inactive, C diff HTS inactive and T cruzi growth-1 inactive.
Cc1cccc(S(=O)(=O)N2CC[C@@H]3[C@H]2c2cc(-c4ccccc4F)ccc2N[C@@H]3CO)c1 was read as Pf Dd2 inh inactive, C diff HTS inactive and T cruzi growth-1 inactive.
`CC(C)C#Cc1cnc2c(c1)C(=O)N([C@@H](C)CO)C[C@@H](C)[C@@H](CN(C)C(=O)Nc1cccc(F)c1)O2` gave Pf Dd2 inh inactive, C diff HTS inactive and T cruzi growth-1 inactive.
Screening C[C@@H]1CCCCO[C@@H](CN(C)C(=O)CCCN(C)C)[C@H](C)CN([C@@H](C)CO)C(=O)c2cc(NS(=O)(=O)c3cn(C)cn3)ccc2O1 returned Pf Dd2 inh inactive, C diff HTS inactive and T cruzi growth-1 inactive.
For Cn1cnc(S(=O)(=O)N2CC[C@@H]3[C@@H](CO)Nc4ccc(C#Cc5ccc(F)cc5)cc4[C@@H]32)c1 the results were Pf Dd2 inh inactive and C diff HTS inactive.
`CCCNC(=O)N1[C@@H](C#N)[C@@H](c2ccc(C#Cc3ccc(F)cc3)cc2)[C@@H]1CO` gave Pf Dd2 inh inactive, C diff HTS inactive, T cruzi growth-1 103.2, T cruzi growth-2 107.2, T cruzi growth-3 102.8, 3T3 cytotox inactive and 3T3 cytotox 2 inconclusive.
`O=C(C[C@H]1CC[C@H](NS(=O)(=O)c2ccc(F)cc2)[C@@H](CO)O1)NCc1ccc(Cl)c(Cl)c1` gave Pf Dd2 inh inactive and T cruzi growth-1 inactive.
Cc1noc(C)c1NC(=O)Nc1ccc2c(c1)CC(=O)N([C@H](C)CO)C[C@H](C)[C@H](CN(C)S(=O)(=O)c1ccc(Cl)cc1)O2 was read as Pf Dd2 inh inactive, C diff HTS inactive and T cruzi growth-1 inactive.
CCCNC(=O)[C@H]1[C@H](CO)[C@H]2Cn3c(cccc3=O)[C@@H]1N2Cc1ccccc1 was read as C diff HTS inactive and T cruzi growth-1 inactive.
For C[C@@H]1CCCCO[C@@H](CN(C)C(=O)Nc2ccc(C(F)(F)F)cc2)[C@@H](C)CN([C@H](C)CO)C(=O)c2cc(NC(=O)c3ccncc3)ccc2O1 the results were Pf Dd2 inh inactive and C diff HTS inactive.
`CN(C)CCCNC(=O)C[C@@H]1CC[C@@H]2[C@@H](COc3ccc(NC(=O)C4CCC4)cc3C(=O)N2C)O1` gave Pf Dd2 inh inactive, C diff HTS inactive and T cruzi growth-1 inactive.
For CN(C)CC(=O)N1C[C@@H]2[C@H](c3ccccc31)[C@H](CO)N2Cc1cc(F)ccc1F the results were Pf Dd2 inh inactive, C diff HTS inactive and T cruzi growth-1 inactive.
Screening O=C(C[C@@H]1C[C@@H]2c3cc(NC(=O)CC4CC4)ccc3O[C@@H]2[C@@H](CO)O1)NCc1cccc(F)c1 returned Pf Dd2 inh inactive, C diff HTS inactive and T cruzi growth-1 inactive.
C[C@@H]1CN([C@@H](C)CO)C(=O)Cc2cc(NS(=O)(=O)c3ccc(F)cc3)ccc2O[C@H]1CN(C)Cc1ccc(C(=O)Nc2ccccc2N)cc1 was read as Pf Dd2 inh inactive and C diff HTS inactive.
Screening O=C(Nc1ccc(Cl)cc1)N1C[C@H]2[C@@H](c3ccccc31)[C@H](CO)N2CC1CCCCC1 returned Pf Dd2 inh inactive, C diff HTS inactive and T cruzi growth-1 inactive.
For CC(C)NC(=O)N(C)C[C@H]1Oc2ccc(NS(=O)(=O)c3ccc(F)cc3)cc2CC(=O)N([C@H](C)CO)C[C@@H]1C the results were Pf Dd2 inh inactive, C diff HTS inactive, T cruzi growth-1 103, T cruzi growth-2 inactive, T cruzi growth-3 inactive, 3T3 cytotox inactive and 3T3 cytotox 2 inactive.
`CC(C)NC(=O)N(C)C[C@@H]1Oc2cc(C#Cc3cccc(F)c3)ccc2S(=O)(=O)N([C@H](C)CO)C[C@H]1C` gave Pf Dd2 inh inactive, C diff HTS inactive and T cruzi growth-1 inactive.
C[C@H](CO)N1C[C@H](C)[C@H](CN(C)C(=O)Nc2ccc(C(F)(F)F)cc2)OCCCC[C@H](C)Oc2ccc(NS(=O)(=O)c3ccc(Cl)cc3)cc2C1=O was read as Pf Dd2 inh inactive, C diff HTS inactive and T cruzi growth-1 inactive.
For N#C[C@@H]1[C@H](c2ccc(-c3cncnc3)cc2)[C@H](CO)N1C(=O)C1CCC1 the results were Pf Dd2 inh inactive, C diff HTS inactive, T cruzi growth-1 101, T cruzi growth-2 inactive, T cruzi growth-3 inactive, 3T3 cytotox inactive and 3T3 cytotox 2 inactive.
Screening C[C@@H]1CN([C@@H](C)CO)S(=O)(=O)c2ccc(C3=CCCC3)cc2O[C@@H]1CN(C)C(=O)C1CCOCC1 returned Pf Dd2 inh inactive, C diff HTS inactive and T cruzi growth-1 inactive.
Screening CC(C)CC#Cc1ccc2c(c1)O[C@H](CN(C)Cc1ccccn1)[C@H](C)CN([C@@H](C)CO)S2(=O)=O returned Pf Dd2 inh inactive, C diff HTS inactive, T cruzi growth-1 126, T cruzi growth-2 100, T cruzi growth-3 inactive, 3T3 cytotox inactive and 3T3 cytotox 2 104.
COCC#Cc1ccc2c(c1)O[C@H](CN(C)Cc1ccncc1)[C@H](C)CN([C@H](C)CO)S2(=O)=O was read as Pf Dd2 inh inactive, C diff HTS inactive and T cruzi growth-1 inactive.
For O=S(=O)(c1ccc(F)cc1)N1CCCCN2[C@H](C1)[C@@H](c1ccc(-c3ccccc3)cc1)[C@@H]2CO the results were Pf Dd2 inh inactive, C diff HTS inactive, T cruzi growth-1 103, T cruzi growth-2 108, T cruzi growth-3 inactive, 3T3 cytotox inactive and 3T3 cytotox 2 62.
`CN(C)C(=O)c1ccc(-c2ccc([C@H]3[C@H](CO)N4CCCCN(C(=O)C5CCC5)C[C@@H]34)cc2)cc1` gave Pf Dd2 inh inactive, C diff HTS inactive, T cruzi growth-1 99.5, T cruzi growth-2 95.0, T cruzi growth-3 inactive, 3T3 cytotox inactive and 3T3 cytotox 2 42.4.
`N#C[C@@H]1[C@H](c2ccc(C#Cc3ccccc3F)cc2)[C@@H](CO)N1C(=O)C1CCC1` gave Pf Dd2 inh inactive, C diff HTS inactive, T cruzi growth-1 inconclusive, T cruzi growth-2 inactive, T cruzi growth-3 inactive, 3T3 cytotox inactive and 3T3 cytotox 2 102.2.

Screening data deposited in PubChem by Broad Institute.
